From PubChem BioAssay (Tox21)
Inconclusive results are not listed. Unmarked numbers belong to inactive results. Activity calls are given as the source filed them. Calls follow the shape of the dose curve; as a rule, active = well fitted cell-killing curve with a large enough effect in the repeat runs; inconclusive = weak or mixed curves, or effect the other way; inactive = no such curve, though single readings can be large or run the other way.

test: qHTS assay to identify small molecule agonists of the estrogen receptor alpha (ER-alpha) signaling pathway in the presence of an antagonist - cell viability counter screen (AID 1259386); details: VM7Luc4E2 viability, CellTiter-Fluor fluorescence, 22 h; series mostly up to 92.4 µM;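 also: cells exposed to compounds for 22 h at 37 °C before the viability read; nearly all actives have a fitted effect of over 30% in size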
How it was run: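 Fluorescent CellTiter-Fluor viability signal from VM7Luc4E2 cells, with the reagent added during the final hour of a 22hr compound exposure at 37C in the presence of 10.0nM ICI-182,780.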
% is scaled to controls: 0 for no effect and ±100 for the full control effect.

SMILES	outcome	activity change, negative = cytotoxicity
C[C@]12C=CC(=O)C=C1[C@@H](F)C[C@@H]1[C@@H]2[C@@H](O)C[C@@]2(C)[C@H]1CC[C@]2(O)C(=O)CO	inactive	
CCCCCCCCCCCCCC(=O)OCC	inactive	
CCN1CCN(C(=O)N[C@@H](C(=O)N[C@@H]2C(=O)N3[C@@H]2SC(C)(C)[C@H]3C(=O)O)c2ccccc2)C(=O)C1=O	inactive	
CC(=O)O[C@@H]1CC2C3CCc4cc(OC(=O)c5ccccc5)ccc4C3CCC2(C)[C@H]1OC(C)=O (stereo partly drawn)	inactive	
CCCCCCCCCCCCCCCCN(C)C		0.513% [at 8.39 µM]
CC/C=C\CCCCCCCCCCOC(C)=O	inactive	
CCOC(=O)[C@H](CCc1ccccc1)N[C@H]1CS[C@H](c2cccs2)CN(CC(=O)O)C1=O	inactive	
CN(C)CCC[C@@]1(c2ccc(F)cc2)OCc2cc(C#N)ccc21	inactive	
N=C(N)S(=O)O	inactive	
CCCCN1C(=O)c2ccccc2C1=O	inactive	
CC(C)(O)CCCC1=CCC(C=O)CC1 (stereo not drawn)	inactive	
CCCCOCCCC	inactive	
COc1ccccc1N1CCN(CC(O)COc2cc(OC)c(OC)c(OC)c2)CC1 (stereo not drawn)	inactive	
COCc1nnc(-c2ccc[n+]([O-])c2)n1-c1c(Cl)c(Cl)cc2[nH]c(=O)c(=O)[nH]c12	inactive	
CC1(C)S[C@@H]2[C@H](NC(=O)Cc3ccccc3)C(=O)N2[C@H]1C(=O)O (tested in a mixture with another compound)	inactive	
CC(C)(C)C(=O)CCc1ccc(Cl)cc1	inactive	
Cc1ccc(Br)cc1	inactive	
CC(O)C(CO)C(C)O (stereo not drawn)	inactive	
Nc1cc(S(=O)(=O)O)ccc1O	inactive	

SMILES	outcome	activity change, negative = cytotoxicity
CCCCC(CC)COC(=O)CC#N (stereo not drawn)	inactive	
COc1cc(S(N)(=O)=O)cc(C(=O)O)c1OC	inactive	
CCN1CCN(C(=O)N[C@@H](C(=O)N[C@@H]2C(=O)N3C(C(=O)O)=C(CSc4nnnn4C)CS[C@H]23)c2ccc(O)cc2)C(=O)C1=O	inactive	
O=C(CCBr)N1CCN(C(=O)CCBr)CC1	inactive	
CC/C=C\CCOC(=O)c1ccccc1	inactive	
CCNC(=O)C(C)OC(=O)Nc1ccccc1 (stereo not drawn)	inactive	
CC(=O)c1ccc2ccc3ccccc3c2c1	inactive	
CN(C)CCc1c[nH]c2ccc(C[C@H]3COC(=O)N3)cc12	inactive	
C=CCCCCCCCCCCCCCC		1.42% [at 19 µM]
COC(=O)c1ccc(C(=O)O)cc1	inactive	
CCCCCCCCCCCCCCBr	inactive	
CC(C)C[P+](C)(CC(C)C)CC(C)C	inactive	
O=C(O)/C=C(\CC(=O)O)C(=O)O	inactive	
CCC(C)c1nccnc1OC (stereo not drawn)	inactive	
N#CC1(N)CCCCC1	inactive	
Cc1ccc(OC(=O)CC(C)C)cc1	inactive	
CCCC(=O)OC	inactive	
CC(CC(=O)Cl)CC(C)(C)C (stereo not drawn)	inactive	
CCC(C)SSC(C)CC (stereo not drawn)	inactive	
